G9a inh: inhibitors of human histone lysine methyltransferase G9a. G9a H3K9 monomethylation, AlphaScreen, 2 h. Potency, µM (series often up to 102 µM), for the others: at the top dose activity, negative = inhibition, usual class: inhibitors. actives 8.8% (n = 350,000). AID 504332; note: % is set by controls: 0 for no effect and ±100 for the full control effect; nearly all actives have a fitted effect of over 75% in size
Target sequence (Q96KQ7 913-1193 limits assumed): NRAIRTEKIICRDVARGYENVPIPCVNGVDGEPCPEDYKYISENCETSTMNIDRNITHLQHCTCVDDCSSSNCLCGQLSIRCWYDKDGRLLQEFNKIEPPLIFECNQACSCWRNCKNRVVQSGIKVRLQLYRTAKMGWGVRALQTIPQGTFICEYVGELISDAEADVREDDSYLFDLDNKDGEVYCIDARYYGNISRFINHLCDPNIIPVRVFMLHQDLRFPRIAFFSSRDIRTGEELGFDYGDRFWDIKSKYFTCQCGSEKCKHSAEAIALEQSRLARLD
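Chemiluminescent proximity detection of H3K9 monomethylation, read after 10 min bead incubation in the dark. Reaction: 20 nM G9a, 500 nM biotin-H3K9 peptide, 20 uM SAM cofactor, 2 h, room temperature, following 15 min enzyme-compound preincubation.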
JMJD2A Tudor: inhibitors of human JMJD2A Tudor domain; AID 504339; AlphaScreen JMJD2A-Tudor / H3K4me3 peptide binding; Potency, µM (doses to about 114 µM), for inactives: at the highest dose activity change, negative = inhibition, usual class: inhibitors; O75164; actives 4.4% (n = 390,000); note: % is set by controls: 0 for no effect and ±100 for the full control effect; nearly all actives have a fitted effect of over 50% in size
BAZ2B block: inhibitors of human BAZ2B bromodomain; Potency, µM (series often up to 114 µM), inactives show top-dose activity change, negative = inhibition, actives largely listed as inhibitors; AID 504333; AlphaScreen BAZ2B-H3K14Ac peptide displacement; Q9UIF8; actives 4.4% (n = 360,000); note: % is set by controls: 0 for no effect and ±100 for the full control effect; nearly all actives have a fitted effect of over 60% in size
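Inhibition is scored as reduced AlphaScreen emission. The BAZ2B/b-H3(5-23)K14Ac complex (50 nM each) in PBS pH 7.4, 0.01% Tween-20 meets compound (up to 110 uM) for 30 min at RT before bead addition.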
Sfp inh: inhibitors of Bacillus subtilis Sfp phosphopantetheinyl transferase. Biochemical Sfp PPTase activity, qHTS. Q9F4F7. actives 3.5% (n = 310,000). Potency, µM, without a hit: largest response in the series, negative = inhibition, actives largely listed as inhibitors;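 note: the enzyme is Sfp with the accession as filed and its product quenches rhodamine fluorescence; 0% = enzyme reaction without inhibitor and -100% = no enzyme wells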
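Fluorescence-quenching assay with 15 nM Sfp, 5 uM rhodamine-CoA and 12.5 uM BHQ-2-labelled ybbR peptide in pH 7.6 Hepes/MgCl2 buffer. Enzyme was pre-incubated with compound for 15 min at room temperature. Rate was taken from the 30-min fluorescence change (525/598 nm).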
HP1b binding inh: inhibitors of HP1-beta chromodomain binding to methylated histone tails; P83916; AlphaScreen HP1-beta / biotin-H3K9me3 peptide binding; Potency, µM (titrated, usually from 114 µM), for the others: at the highest dose activity change, negative = inhibition, hits mostly inhibitors; actives 0.56% (n = 390,000); note: nearly all actives have a fitted effect of over 70% in size
Target sequence (P83916 whole entry, looked up): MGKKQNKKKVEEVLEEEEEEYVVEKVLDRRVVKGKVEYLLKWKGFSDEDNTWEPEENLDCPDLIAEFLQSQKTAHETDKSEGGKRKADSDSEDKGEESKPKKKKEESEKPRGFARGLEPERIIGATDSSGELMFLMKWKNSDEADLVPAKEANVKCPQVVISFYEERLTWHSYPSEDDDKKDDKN
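AlphaScreen: HP1-beta (50 nM) preformed 30 min with biotin-H3(1-18)K9me3 peptide (50 nM) in PBS pH 7.4, 0.01% Tween-20. Compound added for 30 min at RT, then streptavidin donor/nickel chelate acceptor beads (10 ug/mL) for 30 min.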
PLK1 PBD inh: PLK1 (human) polo-box domain binding inhibition; P53350; Plk1 PBD binding of FITC phosphopeptide, fluorescence polarization; Potency, µM, inactives show max response, negative = inhibition, most hits filed as inhibitors; actives 2.8% (n = 360,000); note: series mostly up to about 57 µM; % is set by controls: 0 for no effect and ±100 for the full control effect; nearly all actives have a fitted effect of over 65% in size
The depositor's hits bear a star; ? = inconclusive; . = no result shown; ! = not confirmed by another sample; [ ] = another dose, or the depositor's remark. This is a sample that favours compounds with a hit; in the whole collection about 12% have one here. Calls come from the whole dose curve; as a rule, active = well fitted curve in the direction sought with a large enough effect; inconclusive = small, poorly fitted or top-dose-only effect, or another doubt; inactive = no such curve, though single readings can be large; an effect the other way counts as inactive or inconclusive. Potency is the fitted concentration of half-maximal effect.

SMILES	G9a inh	JMJD2A Tudor	BAZ2B block	Sfp inh	HP1b binding inh	PLK1 PBD inh
CCOc1ccccc1OCCC(=O)OCC(=O)Nc1c(C)nn(-c2ccccc2)c1C	56.2µM*	-11.7%	7.2%	.	28.6%	-9.0%
COc1ccc([C@H]2C[C@@H](O)[C@H](n3cc(C4CC4)nn3)CN2Cc2cccs2)cc1	.	.	.	.	.	4.2%
O=[S+]([O-])(c1ccc2c(c1)OCCO2)N1CCN([S+](=O)([O-])c2c(F)cc(F)cc2Br)CC1	.	-24.0%	.	.	.	.
COc1ccc(NC(=S)Nc2cc(-c3ccccc3)[nH]n2)cc1Cl	?	56.2µM*	?	?	?	21.2µM*
COc1ccc(CNC2CCCC2)c(OC)c1OC	20.2%[12.7 µM]	-4.4%	13.1%	0.2%	16.5%	-4.4%
COc1ccc(C(=O)Nc2sc3c(c2C(N)=O)CCCC3)cc1OC	.	.	.	-3.0%	.	.
COc1cc(OC)c(NC(=O)c2c(C)nn(-c3ccc(C)cc3)c2-n2cccc2)cc1Cl	-17.6%[59 µM]	-24.5%	-35.4%	.	-6.4%	.
C[C@@H](C(=O)O)c1ccc(N2Cc3ccccc3C2=O)cc1	21.2%[21.5 µM]	.	.	21.2%	.	.
CN(C)c1ccc(C(c2ccc(N(C)C)cc2)c2ccc([N+](=O)[O-])cc2)cc1	5.01µM*	10µM*	6.31µM*	9.9%	8.91µM*	-3.3%
COn1c(=O)c(-c2ccc(C)cc2)[n+]([O-])c2ccccc21	?	-13.4%	0.7%	-4.5%	16.0%	-6.9%
CCCC(=O)N(Cc1cc(=O)[nH]c2ccccc12)c1cccc(C)c1	28.2µM*	?	-5.4%	-14.9%	-9.5%	-23.1%
O=c1c(=O)n(O)c2ccccc2n1O	10µM*	50.1µM*	39.8µM*	79.4µM*	6.8%	0.9%
Cc1ccc2nc3ccc(N4CCCC4)nn3c(=O)c2c1	9.7%[59 µM]	3.2%	-0.8%	27.9%	44.4%	-12.5%
COC(=O)c1cc2c(ccc3ccccc32)oc1=O	.	12.5%	.	.	68.2%	-2.2%
Cc1ccc(C(=O)Nc2ccc(Nc3ccccc3)cc2)cc1C	.	?	.	.	?	1.8%
CCOC(=O)CCN1C(=O)[C@H]2[C@H]3[C@H](O)[C@H](O)C/C(=N/OC/C=C(\C)CCC=C(C)C)[C@@H]3CC[C@@H]2C1=O	.	.	.	-11.3%	.	.
O=C(Nc1ccccc1F)C(Cc1ccccc1)n1cccc1 (centres undefined)	1.1%[59 µM]	-21.1%	-35.0%	.	13.6%	.
CC(C)N(Cc1ccccc1)C(=O)/C=C/c1ccccc1[N+](=O)[O-]	9.8%[12.7 µM]	-24.5%	?	11.1%	2.1%	-10.3%
COc1ccc(N2CCN(C(CNC(=O)C(=O)NCCCn3ccnc3)c3cccnc3)CC2)cc1 (centres undefined)	?	44.7µM*	.	5.4%	14.8%	-4.9%
CCC(C)NC(=S)N1CCN(Cc2ccccc2)CC1 (centres undefined)	0.0%	?	0.0%	5.3%	79.4µM*	2.9%
CSCC[C@H](N)C(=O)N[C@@H](CCC(=O)O)C(=O)N[C@H](C(=O)NCC(=O)N[C@@H](Cc1c[nH]c2ccccc12)C(=O)N[C@@H](Cc1ccc(O)cc1)C(=O)N[C@@H](CCCNC(=N)N)C(=O)N[C@@H](CO)C(=O)N1CCC[C@H]1C(=O)N[C@@H](Cc1ccccc1)C(=O)N[C@@H](CO)C(=O)N[C@@H](CCCNC(=N)N)C(=O)N[C@H](C(=O)N[C@H](C(=O)N[C@@H](Cc1cnc[nH]1)C(=O)N[C@@H](CC(C)C)C(=O)N[C@@H](Cc1ccc(O)cc1)C(=O)N[C@@H](CCCNC(=N)N)C(=O)N[C@@H](CC(N)=O)C(=O)NCC(=O)N[C@@H](CCCCN)C(=O)O)C(C)C)C(C)C)C(C)C	.	.	.	12.9%	.	.
CC1(C)CC(=O)C2=C(C1)OC(N)=C(C#N)C21CCN(Cc2ccccc2)CC1	28.2µM*	-20.1%	-36.0%	-1.4%	67.5%	-26.0%
O=C(O)C1Nc2c(C(=O)N3CCOCC3)cccc2C2C=CCC12 (centres undefined)	8.91µM*	11.2µM*	20µM*	7.08µM*	39.8µM*	11.9µM*
COc1cc(-c2noc(C)c2C(=O)NCCc2c[nH]c3ccccc23)cc(OC)c1OC	31.6µM*	?	50.1µM*	6.8%	13.8%	-7.6%
COc1ccc(Cl)cc1NC(=O)CN(C)C(=O)c1cccc(S(=O)(=O)N2CCN(C)CC2)c1	.	-12.0%	.	.	19.7%	5.8%
SMILES	G9a inh	JMJD2A Tudor	BAZ2B block	Sfp inh	HP1b binding inh	PLK1 PBD inh
O=[N+]([O-])c1cc(S(=O)(=O)N2CCCCCC2)ccc1F	-6.0%[59 µM]	-22.3%	-22.4%	-1.8%	-2.8%	15µM*
Cc1ccc(S(=O)(=O)Nc2ccccc2C(=O)Nc2nc(-c3ccc(F)cc3)cs2)cc1	0.2%[59 µM]	?	9.5%	-13.0%	-8.3%	26.7µM*
COc1ccc2cc(C)c3nnc(SCC(=O)Nc4nc(-c5ccccc5)cs4)n3c2c1	-2.6%[12.7 µM]	-34.2%	-35.6%	79.4µM*	32.7%	-12.2%
CCCCN1CC(=O)N2[C@H]3c4cc(C)ccc4OC[C@@H]3[C@H](C(=O)OCC)[C@]2(C)C1=O	-2.0%[0.501 µM]	-12.1%	4.9%	.	69.3%	-18.7%
Clc1cccc(OCc2nc(-c3ccncc3)n[nH]2)c1	27.1%[59 µM]	-5.5%	1.3%	-7.2%	51.3%	-11.2%
CNC(=S)NNC(=O)CCn1nc(C)c(Br)c1C	0.7%[59 µM]	-16.7%	-2.9%	-1.4%	22.3%	-10.1%
CCOC(=O)c1sc(C)c2c1NC(c1ccc(Cl)cc1)NC2=O (centres undefined)	-2.7%[2.33 µM]	-8.7%	3.3%	4.4%	12.7%	-13.8%
O=C(Nc1ccc(F)cc1)c1ccc(-n2cncn2)c([N+](=O)[O-])c1	?	-19.4%	-33.5%	21.7%	18.4%	-1.7%
O=C(CN1CCN(S(=O)(=O)c2ccc3ccccc3c2)CC1)Nc1ccc(N2CCOCC2)cc1	39.8µM*	-43.5%	-37.7%	14.1%	-9.2%	-9.6%
CC1(C)CC(=O)c2sc(NC(=O)CCS(=O)(=O)c3ccccc3)nc2C1	11.9%[59 µM]	-12.5%	10.4%	-9.3%	27.4%	-5.4%
N#CC/C(N)=N/Nc1nc2ccccc2nc1Cc1ccccc1	50.1µM*	?	-16.3%	-9.3%	-5.1%[57 µM]	-19.0%
COc1ccccc1Cc1c(-c2ccccc2)nc2cc(C)c(Br)c(C)n12	.	.	.	.	.	-4.9%
CCOc1ccc2[nH]cc(S(=O)(=O)c3ccc(Cl)cc3)c(=O)c2c1	70.8µM*	-17.4%	?	-1.4%	16.1%	-10.0%
CCOc1ccc(C(=O)CCC(=O)Nc2ccc(C)cn2)cc1	-5.4%	-17.8%	-0.5%	.	9.5%	-10.7%
COC(=O)c1cc(NC(=O)CC2C(=O)OCCN2Cc2ccccc2)cc(C(=O)OC)c1 (centres undefined)	-37.5%[59 µM]	-13.4%	-18.3%	.	23.4%	.
CCc1ccc2c(c1)NC(c1cccs1)=NC(c1ccc(F)cc1)=N2	?	?	?	.	17.4%	.
COc1ccc(CCNC(=O)CSc2cn(CCNC(=O)c3ccc(OC)c(OC)c3)c3ccccc23)cc1OC	9.2%[59 µM]	-21.3%	-24.1%	.	17.6%	.
CC1CCC(N2CCN(S(=O)(=O)Cc3ccccc3)CC2)CC1 (centres undefined)	25.1µM*	22.4µM*	50.1µM*	-7.0%	70.8µM*	3.5%
COc1cc(NC(=O)C2CC2)c(OC)cc1NC(=O)CCC(=O)NC1CCN(Cc2ccccc2)CC1	39.8µM*	-14.7%	-3.6%	15.7%	20.4%	-28.0%
CC(=O)CNc1ccc(S(=O)(=O)N/N=C/c2ccccc2)cc1	6.31µM*	-4.2%	-16.2%	-4.1%	53.7%	?
CCc1nc(N2CCCCC2)c2oc3ccccc3c2n1	8.3%[59 µM]	37.2%	6.8%	-22.4%	103.7%	-4.5%
S=c1[nH]nc(-c2cc(-c3ccccc3)n[nH]2)n1/N=C/C=C/c1ccco1	1.78µM*	?	?	15.8µM*	?	?
O=C(CCCNC(=O)c1ccc(Cl)cc1)Nc1ccc(F)c(S(=O)(=O)N2CCOCC2)c1	1.5%[59 µM]	5.7%	2.5%	.	34.6%	4.7%
COc1ccc(C2=NOC3(CC(=O)N(c4ccc(F)cc4)C3=O)C2)cc1 (centres undefined)	50.1µM*	-14.0%	-18.7%	0.9%	29.5%	-7.5%
